Bioassay records from PubChem BioAssay.
Sampled rows, rich in hits. Any-hit rate of the full collection: about 2%.
BJeLR viability: kills HRASV12-expressing BJeLR cells | BJeLR (HRASV12) viability, CellTiter-Glo ATP luminescence, 48 h | 0.17% of 300,000 active | AID 1554 | inhibition, % (no concentration beside the values); in the data active = inhibition above about 50%
Y pestis TopoI: inhibitors of Yersinia pestis topoisomerase I; 0.064% of 360,000 active; activity, % at 10 µM; Y. pestis Topo-I cleavage product accumulation, plate reader; in the data active = activity above about 50%, passing the limit was not always enough
PrPC TRFRET: inhibitors of human cell surface prion protein PrPC | P04156 | TR-FRET read-out | inhibition, % at 13.8 µM | 0.43% of 370,000 active | AID 720596; in the data active = inhibition above about 24%; note: 0% = median of the test wells and 100% = reference compound wells
PfHsp40 yeast: restores yeast growth despite PfHsp40 toxicity; S. cerevisiae expressing PfHsp40, growth rescue, ATP luminescence; growth rescue, % at 12.5 µM; 0.68% of 340,000 active; AID 504582; in the data active = growth rescue above about 28%, passing the limit was not always enough;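 note: yeast W303a lacking pdr1 and pdr3 grown in galactose medium; growth measured after three days at 30 °C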
CCHF vOTU inh-1: CCHFV vOTU protease inhibition; 0.55% of 370,000 active; Pep-AMC fluorescence; inhibition, % at 11.5 µM; AID 651958; note: 0% = vehicle wells with enzyme and 100% = no enzyme wells
PrP 5UTR inh: inhibition of PrP 5' UTR reporter expression. cell-based PrP 5' UTR mRNA reporter, plate reader. inhibition, % (no concentration beside the values). 0.35% of 340,000 active. AID 488862; in the data active = inhibition above about 52%; note: 0 = median of the neutral control wells
CCHF vOTU inh-2: confirmation of CCHF virus vOTU protease inhibitors. shares compounds with CCHF vOTU inh-1. Recombinant CCHFV vOTU, Pep-AMC fluorescence. inhibition, % at 11.5 µM. 17% of 1,900 active
* marks the source's active call; other numbers are inactive results; . = not tested or not shown. Cut-off read from the data, not from the text of the source, unless noted: active = inhibition above about 30%; inactive = the rest.

SMILES	BJeLR viability	Y pestis TopoI	PrPC TRFRET	PfHsp40 yeast	CCHF vOTU inh-1	PrP 5UTR inh	CCHF vOTU inh-2
CCOc1ccc2c(c1)C(C)=CC(C)(C)N2	.	3	-10	-3	40*	-9	-105
COc1ccc(OC(=O)c2ccncc2)cc1	-7	-8	-4	0	-3	-15	.
CC(C)C(C(=O)NCc1ccco1)N(C(=O)CNS(=O)(=O)c1ccccc1)c1ccccc1 (stereo not given)	1	-10	9	2	34*	-10	-13
Cc1ccc(S(=O)(=O)N2[C@@H](c3ccc(Br)cc3)C(C(=O)O)=CC[C@H]2c2ccc(Cl)c(Cl)c2)cc1	.	17	-2	4	32*	-12	9
O=C(O)CC1(c2ccccc2)C(=O)c2ccccc2C1=O	-7	-1	2	0	17	-17	.
O=C(NCc1ccc(Cl)c(Cl)c1)c1cc(C2CCCCN2C(=O)C2CCCCC2)on1 (stereo not given)	.	7	1	.	31*	.	5
O=C(Cn1cnc2c(OCc3ccccc3)ncnc21)NCCCN1CCCC1=O	.	6	1	-1	30*	-65	3
COC(=O)CC(=O)CC(NS(=O)(=O)c1ccc(C)cc1)c1ccccc1 (stereo not given)	.	.	4	.	23	.	.
O=C(/C=C/c1ccc(O)cc1)c1ccc(NC2=C(N3CCCCC3)C(=O)c3ccccc3C2=O)cc1	13	0	-13	-1	84*	-112	60*
COc1ccc2cc3cc(C(=O)Nc4ccc(F)cc4)sc3nc2c1	.	.	-21	.	.	.	.
CCN1CCN(C2=C(NS(=O)(=O)c3ccc(NC(C)=O)cc3)C(=O)c3ccccc3C2=O)CC1	-6	-13	-60	1	58*	-10	22
O=C(CCN1C(=O)/C(=C/c2cccs2)SC1=S)Nc1ccc(C(=O)O)c(O)c1	2	-10	-15	2	32*	-42	2
COc1ccc(C(=O)CC(=O)C(=O)NCCc2cccc(C)c2)cc1	5	-6	4	1	31*	3	-5
COC(=O)C1=C(C)N(Cc2cccc(C(F)(F)F)c2)C(=NCc2cc(OC)c(OC)c(OC)c2)NC1c1ccccc1C(F)(F)F (stereo not given)	.	.	7	.	-1	.	.
C/C(=N/O)c1ccccn1	9	1	-6	-1	-3	-1	.
COc1ccc(OCC(=O)NNC(=O)C(=O)Nc2cc(OC)ccc2OC)cc1	-7	-7	-4	-1	35*	-12	3
Cc1noc(C)c1S(=O)(=O)N1CCCc2nc(-c3ccccc3)ccc21	.	.	-3	.	3	.	.
COc1cc(C=Nn2c(-c3cc(-c4ccccc4)n[nH]3)n[nH]c2=S)ccc1OC(C)=O	.	.	3	.	30*	.	-12
Cc1ccccc1CS(=O)(=O)c1ncc(Cl)c(C(=O)Nc2ccc(F)cc2)n1	27	5	8	-1	19	15	.
CC(=O)OCCCNc1cc(SCc2ccco2)c2nonc2c1[N+](=O)[O-]	1	2	-15	0	55*	3	-18
O=C1C(Cl)=C(Nc2ccccc2)C(=O)c2ccccc21	9	2	-8	0	22	-95	.
C(=N\Nc1nncc2ccccc12)/c1cccnc1	.	.	9	.	0	.	.
COc1cc(/C=N/NC(=O)[C@H](Cc2c[nH]c3ccccc23)NC(=O)OCC(C)C)cc([N+](=O)[O-])c1O	-2	-11	-30	0	36*	-14	0
COc1cc(/C=C2\SC(=S)N(NS(=O)(=O)c3ccccc3)C2=O)ccc1O	-8	5	-27	-1	18	-21	.
C[C@@H]1CCCCO[C@H](CN(C)C(=O)Nc2ccc(C(F)(F)F)cc2)[C@@H](C)CN([C@H](C)CO)C(=O)c2cc(NC(=O)c3ccncc3)ccc2O1	.	17	1	.	32*	.	-1
CCc1c(C)c(C#N)c2nc3ccccc3n2c1-n1nc(C)cc1C	14	3	-3	0	-1	-11	.
O=S1(=O)CC2c3ccccc3CCN2CN1Cc1ccc(F)cc1 (stereo not given)	.	.	5	.	3	.	.
COc1ccc(Nc2nc3ccc(OC)cc3s2)cc1	1	-12	4	8	0	-48	.
COc1cc(NC(C)CCCN)c2ncccc2c1 (stereo not given)	-7	-5	-57	0	104*	-29	81*
